Measurements taken from PubChem BioAssay.
Calls of active or inactive are those of the source. Unless noted, the rule behind the calls is not given here.

How the values were obtained:
[1] = liver-stage malaria parasite load reduction – cell-based, known kinase inhibitor set, luminescence, hepatoma host viability (AID 624392); conditions: Plasmodium liver stage in hepatoma cells, luciferase luminescence, concentration not given here; liver cell % of control: measured here: host liver cell viability; parasite % of control: stronger effect = lower value;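 note: infected cells incubated roughly two days before readout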
[2] = altered dexamethasone sensitivity, NF-kB reporter, cell-based, luciferase, IL-1B stimulus (AID 624486); conditions: IL-1B + dexamethasone, luminescence; percent of negative control (+Dex): actives lie on both sides, concentration not given here; z-score: measured here: IL-1B alone, no Dex;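 for percent of negative control (+Dex): 100% = mean signal of vehicle control wells on the plate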
[3] = C. elegans survival during P. aeruginosa infection – whole organism (AID 651566);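 note: tested at 14 µM; sign flipped so higher z means a lower ratio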; conditions: C. elegans killed by P. aeruginosa, survival ratio
[4] = pro-inflammatory signaling induction in mouse macrophages – cell-based, murine, luminescence (AID 652131); conditions: murine macrophage pro-inflammatory reporter, stronger effect = higher value
[5] = target: Cellular tumor antigen p53 (Homo sapiens) (UniProt P04637); experiment: GFP-p53 level modulators in HPV16+ cells – imaging, known kinase inhibitor set, EGFP/DsRed ratio (AID 1053116); conditions: GFP-p53 stability, stronger effect = higher value; EGFP object count: measured here: GFP-p53 positive objects count;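 note: cells exposed to compounds for 24 h at 37 °C before reading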
[6] = inducers of IRF3 signaling, differentiated THP-1 – cell-based, PMA-stimulated THP-1, luminescence (AID 1053176); conditions: PMA-differentiated THP-1, IRF3 reporter luminescence; stronger effect = higher value
[7] = MELAS cybrid and Rieske KO viability enhancers – cell-based, MELAS cybrids, Rieske KO mouse fibroblasts, CellTiter-Glo, primary screen (AID 1508586;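 active = mean z-score across replicates of 1.96 or higher in either the MELAS or the Rieske mutant cell line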;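 note: z relative to plate mean and SD of compound and empty wells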); conditions: low glucose
[8] = MELAS cybrid survival, CellTiter-Glo 48 h, stronger effect = higher value
[9] = Rieske KO mouse fibroblast survival, CellTiter-Glo 72 h

Chain of Cellular tumor antigen p53 (Homo sapiens) (P04637 whole entry, looked up): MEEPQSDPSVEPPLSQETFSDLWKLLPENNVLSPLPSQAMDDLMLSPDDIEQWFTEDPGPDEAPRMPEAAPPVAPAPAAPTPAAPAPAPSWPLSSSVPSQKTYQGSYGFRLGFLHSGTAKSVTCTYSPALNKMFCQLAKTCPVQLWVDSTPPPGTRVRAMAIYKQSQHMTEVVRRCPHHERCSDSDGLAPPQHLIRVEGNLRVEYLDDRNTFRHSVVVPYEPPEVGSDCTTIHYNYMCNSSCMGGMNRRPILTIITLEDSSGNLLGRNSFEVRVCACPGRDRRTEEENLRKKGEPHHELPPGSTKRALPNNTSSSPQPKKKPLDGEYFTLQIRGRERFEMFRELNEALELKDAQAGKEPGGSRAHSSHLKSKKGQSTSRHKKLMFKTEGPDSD

SMILES	liver cell % of control [1]	parasite % of control [1]	percent of negative control (+Dex) [2]	z-score [2]	z-score [3]	z-score [4]	EGFP object count [5]	EGFP/DsRed ratio [5]	fraction signal [6]	z-score [7, 8]	z-score [7, 9]
O=C1Nc2ccc(C(=O)c3ccco3)cc2/C1=C/c1cc(Cl)c(O)c(Cl)c1	143%	74.2% (inactive)	91% (inactive)	0.035	0.21 (inactive)	-0.774 (inactive)	4.5	0.0627 (inactive)	-0.005 (inactive)	-1.39 (inactive)	-0.429
Cc1ccc(C(=O)NC2CCC2)cc1-c1ccc(C(=O)NCC2CC2)cc1	104%	116% (inactive)	98.5% (inactive)	1.36	0.425 (inactive)	-0.285 (inactive)	2	0.0763 (inactive)	-0.002 (inactive)	-0.173 (inactive)	-0.404
O=C(Nc1n[nH]c2nc(-c3ccc(O)cc3)c(Br)cc12)C1CC1	74.6%	71% (inactive)	206% (active)	0.485	0.105 (inactive)	-1.27 (inactive)	2.5	0.0391 (inactive)	-0.013 (inactive)	7.51 (active)	-0.202
Cc1cc(O)cc(C)c1/C=C/c1cncc(-c2nn[nH]n2)c1	110%	109% (inactive)	106% (inactive)	-0.05	0.305 (inactive)	3.53 (inactive)	4.5	0.0667 (inactive)	-0.004 (inactive)	-0.295 (inactive)	-0.403
COc1cc(/C=N/Nc2ncnc3[nH]ncc23)ccc1O	81.7%	96.9% (inactive)	87.5% (inactive)	-0.055	0.42 (inactive)	-0.354 (inactive)	2.5	0.119 (inactive)	0.001 (inactive)	0.451 (inactive)	-0.093
COC(=O)Nc1nc2ccc(Oc3ccc(NC(=O)Nc4cccc(C(=O)O)c4)cc3)cc2[nH]1	122%	180% (inactive)	118% (inactive)	1.69	0.33 (inactive)	-0.479 (inactive)	5.5	0.0528 (inactive)	-0.002 (inactive)	-0.776 (inactive)	-0.262
NS(=O)(=O)c1ccc(N=Nc2c(O)[nH]c3ccc(-c4cnco4)cc23)cc1	87.3%	140% (inactive)	104% (inactive)	0.22	-0.29 (inactive)	3.29 (inactive)	10	0.401 (inactive)	0.0025 (inactive)	0.293 (inactive)	-0.0502
COc1cc2c(cc1Nc1nc(Nc3cccc(F)c3C(N)=O)c3cc[nH]c3n1)N(C(=O)CN1CCN(C(C)C)CC1)CC2	73.3%	300% (inactive)	95.5% (inactive)	-0.34	0.095 (inactive)	-0.476 (inactive)	4.5	0.201 (inactive)	0.004 (inactive)	-0.91 (inactive)	-0.402
Fc1cccc(COc2ccc(Nc3ncnc4cc(-c5ccc[nH]5)sc34)cc2Cl)c1	45.8%	16.2% (inactive)	66.5% (inactive)	-1.57	0.215 (inactive)	-0.371 (inactive)	3	0.034 (inactive)	-0.0045 (inactive)	-0.761 (inactive)	-0.0837
COc1ccc2c(-c3ccnc(Nc4cccc(OC(F)(F)F)c4)n3)cnn2n1	77.9%	166% (inactive)	91% (inactive)	-0.08	-0.6 (inactive)	-0.916 (inactive)	5.5	0.0552 (inactive)	-0.005 (inactive)	0.611 (inactive)	-0.245
COc1ccc(-c2cc(C3CNNC3c3ccccn3)ccn2)cc1 (centres undefined)	171%	92.3% (inactive)	104% (inactive)	1.42	-0.77 (inactive)	2.73 (inactive)	3.5	0.0398 (inactive)	-0.0055 (inactive)	-0.36 (inactive)	-0.107
COc1cc2ncn(-c3cc(O[C@H](C)c4ccccc4Cl)c(C(N)=O)s3)c2cc1OC	137%	13.5% (active)	53.5% (inactive)	-3.26	-0.155 (inactive)	-1.16 (inactive)	5.5	0.108 (inactive)	-0.004 (inactive)	-1.03	5.68
CS(=O)(=O)Nc1ccc(N=Cc2c(O)[nH]c3ccccc23)cc1	95.2%	107% (inactive)	108% (inactive)	1.36	0.265 (inactive)	2.34 (inactive)	4	0.123 (inactive)	-0.0045 (inactive)	1.4 (inactive)	-0.36
COC1CCC2NC3C4NC5CCC(OC)CC5C4C4C(=O)NC(=O)C4C3C2C1 (centres undefined)	93.4%	178% (inactive)	106% (inactive)	1.79	0.155 (inactive)	-0.67 (inactive)	3	0.0486 (inactive)	-0.005 (inactive)	-0.302 (inactive)	0.67
